Test systems include PRKD3; PRKG1; PRKG2; PRKX; PRP4; QSK; RAF1; RET; RIOK1; RIOK2; RIOK3; RIPK1; RIPK2; RIPK4; RIPK5; ROCK1; ROCK2; ROS1.
Common to all, as to settings: concentration: 1 μM,replicates: in singlicate; n = 1
A further experiment deals with T1, PRKR.
T1 construct: gene EIF2AK2

For another experiment, the system named is T2, PYK2.
T2 construct: gene PTK2B

The results in this text go back to article PMC5540273 (PLoS ONE, 2017).
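Further: KINOMEscan kinase panel screen.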

Turning to `CCCC(=O)Nc1n[nH]c2ncccc12` [SB-601436], the “%Inh” value is reported as 0% in the experiment with PRKD3; 5% in the experiment with PRKG1; 0% in the experiment with PRKG2; 0% in the experiment with PRKR; 0% in the experiment on PRKX; 8% with PRP4. Besides, the “%Inh” value in the experiment with PYK2 was 7%; with QSK it was 0%; in the experiment on RAF1 it was 0%; in the experiment on RET, 0%; in the experiment with RIOK1, 0%; in the experiment on RIOK2, 0%. The “%Inh” value with RIOK3, with RIPK1, in the experiment with RIPK2, in the experiment with RIPK4, in the experiment on RIPK5 and with ROCK1 was 0% each time. The “%Inh” value in the experiment on ROCK2 stood at 0%; with ROS1 it was 8%.
Take `Cl.Cl.NC[C@H](CC1CCCCC1)NC(=O)c1ccc(-c2ccnc3[nH]ccc23)s1` [GSK1581428]: the “%Inh” value with PRKD3 worked out at 96.2%; in the experiment on PRKG1 it was 99.9%; with PRKG2, 99.2%; in the experiment on PRKR, 13%; in the experiment on PRKX, 97.9%; in the experiment with PRP4 it was 81%. The “%Inh” value in the experiment with PYK2 came to 41%; in the experiment on QSK, 9%; in the experiment on RAF1 it was 0%; with RET, 38%; in the experiment on RIOK1 it was 100%; with RIOK2, 45%. Also, the “%Inh” value was 90.1% with RIOK3; 0% in the experiment with RIPK1; 0% in the experiment with RIPK2; 0% in the experiment on RIPK4; 0% in the experiment on RIPK5; 100% with ROCK1. Besides, the “%Inh” value is on record as 98.9% in the experiment on ROCK2 and 26% in the experiment on ROS1.
For `CC(C)S(=O)(=O)N1CCN(Cc2ccc3c(c2)nc(NC(=O)c2ccsc2)n3C[C@H](O)c2ccccc2)CC1` [GW635815], the “%Inh” value came to 0% in the experiment on PRKD3; 23% with PRKG1; 18% in the experiment with PRKG2; 0% in the experiment with PRKR; 16% in the experiment with PRKX; 10% in the experiment on PRP4. Further, the “%Inh” value came out at 38% in the experiment with PYK2; 3% in the experiment on QSK; 6% with RAF1; 44% in the experiment on RET; 36% with RIOK1; 33% with RIOK2. Besides, the “%Inh” value in the experiment with RIOK3 was 25%; with RIPK1, 20%; in the experiment with RIPK2, 4%; in the experiment on RIPK4 it was 7%; in the experiment on RIPK5 it was 0%; with ROCK1, 66%. Besides, the “%Inh” value is on record as 63% in the experiment with ROCK2 and 20% in the experiment on ROS1.
On to `COC(=O)c1cccc(NC(=O)NC2CCN(c3ccnc(Nc4cc(OC)c(OC)c(OC)c4)n3)C2)c1` (stereo not drawn) [GSK1379767], for which the “%Inh” value in the experiment on PRKD3 came to 0%; with PRKG1, 0%; in the experiment with PRKG2, 7%; with PRKR it was 19%; in the experiment with PRKX it was 5%; in the experiment with PRP4, 44%. For the same compound, the “%Inh” value is on record as 0% with PYK2; 0% in the experiment with QSK; 7% in the experiment with RAF1; 11% with RET; 70% with RIOK1; 0% in the experiment on RIOK2. The “%Inh” value is listed as 67% in the experiment on RIOK3; 23% in the experiment on RIPK1; 24% with RIPK2; 26% in the experiment with RIPK4; 0% in the experiment on RIPK5; 24% with ROCK1. For the same compound, the “%Inh” value in the experiment on ROCK2 stood at 20%; with ROS1, 30%.
Consider `COc1cccc(CNC(=O)NC2CCN(c3ccnc(Nc4cc(OC)c(OC)c(OC)c4)n3)C2)c1` (stereo not drawn) [GSK1379765], for which the “%Inh” value is 0% with PRKD3; 3% in the experiment on PRKG1; 0% in the experiment with PRKG2; 0% in the experiment with PRKR; 33% in the experiment on PRKX; 48% in the experiment with PRP4. Besides, the “%Inh” value in the experiment on PYK2 was determined as 0%; in the experiment with QSK it was 0%; in the experiment on RAF1, 21%; in the experiment on RET it was 19%; with RIOK1, 63%; in the experiment with RIOK2 it was 0%. Besides, the “%Inh” value in the experiment with RIOK3 is 56%; with RIPK1 it was 17%; in the experiment with RIPK2, 0%; in the experiment with RIPK4, 40%; with RIPK5, 5%; in the experiment on ROCK1, 67%. In addition, the results for the “%Inh” value with ROCK2 and in the experiment with ROS1 were 76% and 48%, respectively.
In the case of `O=C(Nc1cccc(Oc2ccc3nccn3n2)c1)Nc1cccc(C(F)(F)F)c1`, the “%Inh” value in the experiment on PRKD3 was found to be 20%; in the experiment on PRKG1, 6%; in the experiment on PRKG2, 0%; in the experiment with PRKR, 0%; in the experiment with PRKX it was 0%; in the experiment with PRP4, 11%. In addition, the “%Inh” value with PYK2 worked out at 3%; in the experiment on QSK, 14%; in the experiment on RAF1 it was 90%; in the experiment on RET, 86%; in the experiment with RIOK1 it was 0%; in the experiment with RIOK2, 0%. The “%Inh” value in the experiment with RIOK3 is 0%; in the experiment with RIPK1, 5%; in the experiment on RIPK2 it was 12%; in the experiment with RIPK4, 0%; in the experiment on RIPK5, 0%; with ROCK1, 3%. The “%Inh” value in the experiment with ROCK2 and in the experiment with ROS1 was 0% in each case.
Regarding `CSc1nccc(-c2c(-c3ccc(F)cc3)ncn2CCCN2CCOCC2)n1.Cl` [SB-217146], the “%Inh” value in the experiment with PRKD3, with PRKG1, with PRKG2, in the experiment on PRKR, in the experiment on PRKX and in the experiment with PRP4 was 0% in each case. The “%Inh” value was found to be 5% in the experiment with PYK2; 5% in the experiment on QSK; 0% with RAF1; 2% in the experiment on RET; 0% with RIOK1; 0% in the experiment on RIOK2. Moreover, the “%Inh” value is listed as 0% with RIOK3; 0% in the experiment with RIPK1; 0% with RIPK2; 3% with RIPK4; 33% with RIPK5; 40% in the experiment with ROCK1. Besides, the “%Inh” value in the experiment with ROCK2 came out at 10%; with ROS1 it was 0%.
As to `O=C(Nc1ccc(Oc2ccc3nc(NC(=O)C4CC4)cn3n2)c(F)c1)c1cccn(-c2ccccc2)c1=O`, the “%Inh” value in the experiment with PRKD3 is reported as 0%; in the experiment with PRKG1, 30%; in the experiment on PRKG2, 1%; in the experiment with PRKR, 0%; in the experiment with PRKX, 0%; with PRP4, 0%. In addition, the “%Inh” value in the experiment on PYK2 was 19%; in the experiment with QSK, 0%; with RAF1 it was 87%; with RET it was 99.9%; with RIOK1 it was 13%; in the experiment with RIOK2, 0%. Further, the “%Inh” value in the experiment on RIOK3 was found to be 31%; in the experiment on RIPK1, 80%; in the experiment on RIPK2, 4%; in the experiment on RIPK4, 0%; with RIPK5, 0%; in the experiment with ROCK1, 0%. Besides, the “%Inh” value in the experiment on ROCK2 and in the experiment on ROS1 was 0% throughout.
Turning to `Cc1cccc(-c2nc(Nc3ccncc3)c3sccc3n2)n1` [GW869641], the “%Inh” value in the experiment on PRKD3 came out at 90.7%; with PRKG1, 7%; in the experiment with PRKG2, 14%; in the experiment with PRKR, 54%; in the experiment on PRKX it was 0%; in the experiment with PRP4, 0%. For the same compound, the “%Inh” value was 20% in the experiment on PYK2; 24% with QSK; 4% in the experiment with RAF1; 31% with RET; 35% with RIOK1; 42% in the experiment with RIOK2. The “%Inh” value in the experiment on RIOK3 was found to be 28%; with RIPK1 it was 0%; in the experiment on RIPK2 it was 62%; in the experiment on RIPK4, 42%; in the experiment on RIPK5, 25%; in the experiment on ROCK1, 27%. Further, the “%Inh” value was determined as 38% in the experiment on ROCK2 and 21% in the experiment on ROS1.
